High-throughput results as filed in PubChem.
CHX counter-1 = affects cycloheximide protein synthesis inhibition readout, counter-screen | AID 2314 | cell reporter, cycloheximide protein synthesis inhibition counterscreen | 12% of 300,000 active | max response, %; in the data active means max response mostly above about 13%, no sharp cut-off; inactive means mostly below about 14%; further: read at 38.3 µM for the half of the compounds with a filed dose; 0% is about no effect
Pf growth 48h = P. falciparum growth inhibition at 48 hours (one generation). P. falciparum luciferase growth in erythrocytes, 48 h. AID 504832. 5.9% of 310,000 active. Potency, µM (doses to about 28.7 µM), without a hit: at the highest dose activity change, negative = inhibition, actives largely listed as inhibitors; further: potency means the concentration at half of the fitted maximal effect; on the % scale 0 is the no-effect control and ±100 the full control effect
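Luciferase-expressing P. falciparum in infected erythrocytes (2% hematocrit, 0.1% parasitemia final) in RPMI 1640/0.5% Albumax were exposed to compound for 48 hours at 37 C, 5% CO2; growth read as luminescence.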
HCV inh = inhibitors of hepatitis C virus infection | AID 651820 | Huh7.5.1 HCVcc-Cre infection, luciferase reporter, 44 h | 3.4% of 340,000 active | Potency, µM (series often up to 41.8 µM), without a hit: at the top dose activity change, negative = inhibition, most hits filed as inhibitors; further: potency means the concentration at half of the fitted maximal effect; on the % scale 0 is the no-effect control and ±100 the full control effect
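Antiviral activity was scored by luciferase reporter output from cells infected with HCVcc-Cre (~0.5 moi) in presence of compound, 44 h infection period, cells seeded 1,000/well 4 h prior.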
Shiga inhibitor = Shiga toxin inhibition | Vero cells, Shiga toxin protein synthesis inhibition reporter | inhibition, % at 38.7 µM | 9.2% of 290,000 active; in the data active means inhibition mostly above about 28%, no sharp cut-off; inactive means mostly below about 43%; further: 0% is about no effect
Pf growth 96h = inhibits malaria parasite growth, 96 h. Potency, µM (series often up to 28.7 µM), inactives show top-dose activity change, negative = inhibition, usual class: inhibitors. P. falciparum luciferase reporter growth, 96 h. 6.9% of 320,000 active. AID 504834; further: potency means the concentration at half of the fitted maximal effect; on the % scale 0 is the no-effect control and ±100 the full control effect
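P. falciparum expressing integrated firefly luciferase, in erythrocytes at 2% hematocrit, 0.05% parasitemia, incubated with compounds 96 h at 37 C, 5% CO2. Growth inhibition read as loss of luminescence; two-generation exposure targets delayed-death apicoplast inhibitors.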
HCMV antiviral = human cytomegalovirus inhibition | HFF cells, HCMV-luciferase reporter, 72 h; stronger effect = lower value | activity change, negative = inhibition, % at 57.5 µM | 4.5% of 410,000 active | AID 1259415; in the data active means activity change below about -60%; inconclusive means no clear call, values can overlap the other calls; inactive means above about -39%; further: on the % scale 0 is the no-effect control and ±100 the full control effect
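HFF cells seeded 16 h at 37C, treated with compounds, infected with luciferase-reporter HCMV at MOI 1 PFU/cell; luciferase read at 72 h post infection, normalized to buffer-only and Salinomycin controls.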
CHX counter-2 = affects protein synthesis reporter in cycloheximide counter-screen. shares compounds with Shiga inhibitor. Cycloheximide counterscreen, protein synthesis reporter, Shiga toxin assay. Potency, µM (series often up to 38.3 µM), for inactives: at the highest dose activity (activation), most hits filed as activators. 3% of 510 active. AID 2318; calls by dose curve; further: potency means the concentration at half of the fitted maximal effect; 0% is about no effect
Starred values were filed as active, the others as inactive; i = inactive; ? = inconclusive; / = not tested or not shown; + = active, no number. Hits are enriched below; roughly 21% of the tested compounds scored in any of these assays. Unless noted, the call rests on the fitted dose curve; in most records, active means well fitted inhibition curve with a large enough effect; inconclusive means small, poorly fitted or top-dose-only effect, or another doubt; inactive means no such curve, though single readings can be large or run the other way.

SMILES	CHX counter-1	Pf growth 48h	HCV inh	Shiga inhibitor	Pf growth 96h	HCMV antiviral	CHX counter-2
O=c1[nH]cc(S(=O)(=O)N2CCCc3ccccc32)c(=O)[nH]1	/	1%	0%	/	2%	-7	/
O=S(=O)(Nc1cccc(-c2ccc(N3CCOCC3)nn2)c1)c1ccc(F)cc1F	/	/	/	/	/	64	/
COc1cc(C(C)=O)ccc1OCCCOc1cccc2cccnc12	2	-8%	-12%	48*	-9%	43	?
Cc1ccc(OC(C)C(=O)N(Cc2cccs2)C2CCS(=O)(=O)C2)cc1C (stereo not given)	0	?	9%	-11	?	71	/
Cn1c(CN2CCCCC2)nc2cc(NC(=O)c3ccc(Cl)cc3)ccc21	2	?	4µM*	27*	-7%	-67*	6%
N#C/C(=C/c1ccc(OCc2ccccc2)cc1)C(=O)NC1CCCCC1	-3	17%	-10%	13	0%	63	/
Cc1cc(C)n(-c2cc(N3CCOCC3)ncn2)n1	-2	9%	-5%	31*	-28%	63	-4%
O=C1N[C@@H](Cc2ccccc2)C(=O)N2[C@H]3Nc4ccccc4[C@@]3([C@]34C[C@H]5C(=O)N[C@@H](Cc6ccccc6)C(=O)N5[C@H]3Nc3ccccc34)C[C@@H]12	/	/	-24%	/	/	/	/
O=C(NCCNC(=O)c1cccs1)c1ccco1	-4	/	9%	32	28%	63	/
CCOC(=O)c1cc(-c2ccccc2)n(CCC(=O)N2CCN(c3ccc(OC)cc3)CC2)c1C	-4	?	?	-11	-28%	-20	/
CC(OC(=O)c1ccco1)C(=O)Nc1ccc(Cl)cn1 (stereo not given)	14	9%	-6%	23	14%	-9	/
COc1cc(-n2nnnc2SC)c(OC)cc1Cl	10	-6%	6%	47*	-6%	-17	-1%
N=c1c(S(=O)(=O)c2ccc(Cl)cc2)cc2c(=O)n3ccccc3nc2n1C1CCCCC1	14	52%	?	+	?	68	-1%
CCC(CC)C(Nc1ccccc1C(C)=O)C(=O)NC1CCCCC1 (stereo not given)	/	/	/	/	/	-34	/
COc1ccccc1C(=O)CSc1nccn1C	17	79%	8%	22*	20%	3	5%
Cc1csc(SCC(=O)Nc2ncc(Cl)c(C)c2Cl)n1	9	3%	1%	21*	0%	17	1%
CCCC(C(=O)NC1CCCC1)N(Cc1ccc(OC)cc1)C(=O)c1snc(C(N)=O)c1N (stereo not given)	-2	?	?	-5	1%	-8	/
Cc1[nH]n(-c2ccccc2)c(=O)c1/C=N/c1nn[nH]n1	-3	66%	4%	-12	i	-6	/
COc1ccc(-c2cc(OC(=O)c3ccccc3C)c3c(C)oc(C)c3c(=O)c2)cc1	/	/	/	/	/	34	/
CCOC(=O)/C(C(=O)Nc1ccc(Br)cc1)=C1/NC(C)(C)Cc2ccccc21	11	?	-18%	45*	?	?	?
COc1cccc(-c2csc(N3CCN(C(=O)Nc4ccc(F)cc4)CC3)n2)c1	5	?	7.9µM*	34*	4%	?	0%
O=C(CCc1nc(-c2ccc(Cl)cc2)no1)NC1CCCCC1	-4	26%	12%	-6	0%	1	/
COc1ccc(NC(=O)CN2CCN(c3nc(-c4ccc(F)cc4)cs3)CC2)c(OC)c1	-3	35%	?	36*	55%	-37	-2%
O=C(Cc1ccccc1)NNC(=O)c1ccc(Br)o1	-2	28%	8%	2	4%	9	/
O=C(NCC(=O)N1CCCC(C(F)(F)F)C1)c1ccc(Oc2ccccc2)cc1 (stereo not given)	20	-4%	?	21*	?	-20	-1%
O=C(OCc1nc2ccccc2s1)c1cccc(N2C(=O)CCC2=O)c1	7	3%	9%	58*	44%	-30	2%
CCOC(=O)C1=C(C)NC(=O)NC1c1ccc(OCC(=O)Nc2ccccc2)c(OC)c1 (stereo not given)	7	?	?	39*	?	4	0%
CCN1CCN(CC(=O)N2N=C(c3ccc(OC)cc3)CC2c2ccc(OC)cc2)C(=O)C1=O (stereo not given)	7	?	-9%	-6	?	19	/
